Test [1] is described as follows: NCI Yeast Anticancer Drug Screen. Data for the rad50 strain (AID 155).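 Also: 0% = growth of vehicle-only cultures of the same strain.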 The note with it: S. cerevisiae rad50 strain growth inhibition; at 50.0 µM; stronger effect = higher value. An outline of the steps: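 Readout: growth inhibition relative to vehicle-treated cultures. Compound exposure was carried out in a genetically defined yeast strain deficient in DNA damage repair.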

The nature of test [2]: NCI Yeast Anticancer Drug Screen. Data for the mec2-1 strain (AID 157). The conditions noted are these: S. cerevisiae mec2-1 strain, at 50.0 µM, stronger effect = higher value. The method, boiled down: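 Each compound was tested on mec2-1 yeast, a strain altered in DNA damage repair or cell cycle control. Growth inhibition is reported relative to vehicle.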
Test [3] can be described thus: NCI Yeast Anticancer Drug Screen. Data for the sgs1 mgt1 strain (AID 161).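 Also: 0% = growth of cultures given vehicle only.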 The note with it: S. cerevisiae sgs1 mgt1 strain, at 50.0 µM, stronger effect = higher value. The method, boiled down:
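Inhibition of yeast growth, normalised to vehicle-treated controls, is reported for a strain bearing genetic alterations in DNA damage repair.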

Test [4] can be described thus: NCI Yeast Anticancer Drug Screen. Data for the cln2 rad14 strain (AID 165).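 Also: 0% = growth equal to vehicle treated cultures.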 The note with it: S. cerevisiae cln2 rad14 strain, at 50.0 µM, stronger effect = higher value. The method, boiled down:
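Test compounds were added to cln2 rad14 yeast cultures; inhibition of growth was then determined by comparison with vehicle treatment.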

Test [5] is described as follows: NCI Yeast Anticancer Drug Screen. Data for the bub3 strain (AID 167). The note with it: S. cerevisiae bub3 mutant strain, at 50.0 µM, stronger effect = higher value. The method, boiled down: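 Readout: yeast growth inhibition, expressed relative to vehicle-only wells. The test organism is a mutant strain from a panel with lesions in DNA repair or checkpoint genes.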
A short description of test [6]: NCI Yeast Anticancer Drug Screen. Data for the mlh1 rad18 strain (AID 175). The note with it: S. cerevisiae mlh1 rad18 strain growth inhibition; at 50.0 µM; stronger effect = higher value. An outline of the steps: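 Inhibition values reflect reduced growth of mutant yeast versus vehicle-treated controls following compound exposure; the mutations affect DNA damage repair.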

Our source for the growth inhibition values is PubChem BioAssay (NCI).

About 79,000 compounds went through this panel and 15% of them were active in at least one assay; those are over-represented in the sample as a whole. Unmarked numbers belong to inactive results. Active and inactive are the calls of the source. Rule as the data show it: active = growth inhibition above about 70%; inactive = the rest.

On to `Cc1ccc(S(=O)(=O)C(C#N)CCC(=O)c2ccc(Cl)cc2)cc1` (stereo unspecified), for which the growth inhibition in test [1] is 6.25%; in test [2], 3.55%; in test [3] it was 6.75%; in test [4], 9.45%; in test [5] it was 10.2%; in test [6] it was 17.6%.

Take `O=C(CCc1nnc2s/c(=C\c3ccc(Cl)cc3Cl)c(=O)n12)Nc1cc(Cl)c(Cl)cc1Cl`: the growth inhibition is -17.6% in test [1]; 18.2% in test [2]; -7.4% in test [3]; 20.6% in test [4]; 9.05% in test [5]; 4.35% in test [6].

As to `N#C/C1=C(\N)CCSSSC1`, the growth inhibition in test [1] is 30.8%; in test [2], 25.9%; in test [3] it was 17.4%; in test [4], 21.3%; in test [5] it was 9.5%; in test [6], -0.2%.

`CC1(C)[C@@H]2C[C@H]1C(Cc1cccc(C[C@H]3c4cc(-c5ccccn5)ncc4[C@H]4C[C@@H]3C4(C)C)c1)c1cc(-c3ccccn3)ncc12` (stereo partly specified): the growth inhibition in test [1] was -2.2%; in test [2] it was -14.7%; in test [3], 4.95%; in test [4], -7.7%; in test [5] it was 45.2%; in test [6], -8.65%.

Turning to `Cn1c(=O)c2c(nc3sc4ccccc4c(=O)n32)n(C)c1=O`, the growth inhibition in test [1] was 19.2%; in test [2], -9.05%; in test [3] it was -7.4%; in test [4], 16.6%; in test [5], -30.9%; in test [6], 13.8%.

Turning to `C[N+](C)(N)CCS(N)(=O)=O`, the growth inhibition in test [1] was 0.15%; in test [2], -9.8%; in test [3] it was 5.6%; in test [4], -22.4%; in test [5], 26.7%; in test [6], 0.5%.

For the molecule `CCOC(=O)C(NC(=O)Cc1ccccc1)C(=O)OCC`, the growth inhibition is 10.8% in test [1]; 10.3% in test [2]; -0.75% in test [3]; 10.8% in test [4]; 14.9% in test [5]; -17.9% in test [6].

Turning to `CC(C)c1ccccc1[S+]1OC(C)(C)c2ccccc21` (stereo unspecified), the growth inhibition in test [1] is -4.9%; in test [2], 21.9%; in test [3], 6.95%; in test [4], 9.45%; in test [5], -1.5%; in test [6], -38.7%.

Consider `c1csc(-c2nccc3ccccc23)c1`, for which the growth inhibition in test [1] was 1.6%; in test [2] it was 2.3%; in test [3] it was -19.2%; in test [4] it was 2.2%; in test [5], 7.7%; in test [6] it was 10.6%.

With `OCC(O)CNc1ncnc2ccccc12` (stereo unspecified), the growth inhibition is -1.65% in test [1]; -11.8% in test [2]; 3.4% in test [3]; -26.4% in test [4]; 1.7% in test [5]; 10.2% in test [6].

In the case of `CC1=CCCC(C)(C)C1/C=C/C(=O)O` (stereo unspecified), the growth inhibition in test [1] was 8.45%; in test [2], -7.35%; in test [3], -8.75%; in test [4], -36.3%; in test [5], -18.1%; in test [6] it was -9.2%.

In the case of `O=C(NC1CCCCC1)Oc1ccc(Cl)cc1Cl`, the growth inhibition in test [1] was 4.8%; in test [2], 23.9%; in test [3], 28.2%; in test [4], -8.45%; in test [5], 35.6%; in test [6], 31.9%.

Turning to `Brc1cccc2c(SCCCCCCSc3c4ccccc4nc4c(Br)cccc34)c3ccccc3nc12`, the growth inhibition in test [1] is 3.1%; in test [2], -16.1%; in test [3] it was -18.8%; in test [4], -52.5%; in test [5] it was -21%; in test [6] it was 5.85%.

Consider `CC(C)c1ccc2c(c1)CC[C@H]1[C@](C)(COCCC#N)CCC[C@]21C`, for which the growth inhibition in test [1] was -10.9%; in test [2] it was -28.2%; in test [3], -14.2%; in test [4] it was -63.1%; in test [5], -17.1%; in test [6], -30%.

In the case of `CCCCCCCOC(=O)c1ccccc1Cl`, the growth inhibition in test [1] is 7.3%; in test [2] it was -10.1%; in test [3] it was 23.4%; in test [4], -6.7%; in test [5], 13.9%; in test [6] it was 2%.

With `CS(=O)(=O)OC(OS(C)(=O)=O)(OS(C)(=O)=O)OS(C)(=O)=O`, the growth inhibition in test [1] is 15.9%; in test [2], 6.2%; in test [3], 0.65%; in test [4] it was -7.9%; in test [5] it was -2.4%; in test [6], 9.3%.

On to `CN(C)c1ccc(/C=N\NC(=S)Nc2ccc3cn[nH]c3c2)cc1`, for which the growth inhibition was 20.9% in test [1]; -10.9% in test [2]; -1.15% in test [3]; 8.1% in test [4]; 23.3% in test [5]; -9.5% in test [6].

With `N#Cc1cccc(O)c1`, the growth inhibition was -3.45% in test [1]; -10.7% in test [2]; -2.45% in test [3]; 20.1% in test [4]; 13.7% in test [5]; 12% in test [6].

For `CCOC(=O)NN(C(=O)OCC)c1c(NC)n(C)c(=O)n(C)c1=O`, the growth inhibition in test [1] is -23.4%; in test [2] it was 7.1%; in test [3], -7.7%; in test [4], -23.8%; in test [5] it was 11.1%; in test [6], 13.3%.

In the case of `CCCCCN(CCCCC)C(=S)[S-].CCCCCN(CCCCC)C(=S)[S-].[Zn]`, the growth inhibition in test [1] was 72.7% (active); in test [2], 53.6%; in test [3] it was 72.1% (active); in test [4] it was 46.4%; in test [5] it was 42.1%; in test [6] it was 60.8%.

Turning to `CCCC(Sc1nc(N)nc2nc[nH]c12)C(=O)O` (stereo unspecified), the growth inhibition in test [1] is -18.7%; in test [2] it was -10.2%; in test [3], -26.3%; in test [4] it was -24.3%; in test [5], -29%; in test [6], 4.9%.
